Source: PubChem (several laboratories)
This is a sample that favours compounds with a hit; in the whole collection about 27% have one here.
CYP2C9 inhib – inhibitors of human CYP2C9; CYP2C9 Supersomes, luciferin-H conversion, luminescence; inhibition, % at 5 µM; hit rate 20% among 96,000;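 active = blocking of liver enzyme CYP2C9 beyond about 50% at 5 µM, limit read from the data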
Target sequence (P11712 whole entry, looked up): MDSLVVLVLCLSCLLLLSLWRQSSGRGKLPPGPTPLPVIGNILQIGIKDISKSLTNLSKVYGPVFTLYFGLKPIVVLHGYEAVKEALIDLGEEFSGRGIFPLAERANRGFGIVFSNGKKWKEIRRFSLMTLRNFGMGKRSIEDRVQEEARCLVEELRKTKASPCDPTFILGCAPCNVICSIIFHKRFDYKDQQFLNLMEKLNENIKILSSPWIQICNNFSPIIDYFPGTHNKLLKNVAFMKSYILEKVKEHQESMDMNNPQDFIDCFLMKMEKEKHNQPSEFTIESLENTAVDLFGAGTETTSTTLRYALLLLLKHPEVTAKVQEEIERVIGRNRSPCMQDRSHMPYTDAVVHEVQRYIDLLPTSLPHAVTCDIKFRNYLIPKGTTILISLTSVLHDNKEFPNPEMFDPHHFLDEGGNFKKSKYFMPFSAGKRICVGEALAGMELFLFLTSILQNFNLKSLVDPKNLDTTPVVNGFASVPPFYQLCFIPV
CYP2C9 activ – increases human cytochrome P450 2C9 activity; activation factor at 5 µM; recombinant CYP2C9, luciferin-H conversion, luminescence; active compounds read high; factor 1 = untreated enzyme, 0 = blocked; AID 1024; P11712; hit rate 1.4% among 96,000;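 active = activation factor of 2 or more for CYP2C9 at a 5 µM dose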;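 note: 0 = sulfaphenazole-blocked wells and 1 = vehicle-only wells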
CYP2C19 activ – increases human CYP2C19 enzyme activity; P33261; recombinant CYP2C19, luciferin-H EGE luminescence; active compounds read high; 0 = fully inhibited enzyme, 1 = untreated enzyme; activation factor at 5 µM; 96,000 tested, under 10 active; AID 1025;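 active = activation factor of at least 2 at 5 µM in the primary screen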;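 note: 0 = wells with 2.5 mM tranylcypromine and 1 = vehicle-only wells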
Cav32 inh – blocks human Cav3.2 T-type calcium channel | AID 449739 | Cav3.2-expressing cells, Fluo-4 calcium fluorescence FDSS; active compounds read low | hit rate 4% among 100,000 | B-score at 10 µM;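 active = single-dose well whose peak fluorescence ratio is a statistical outlier from its plate by either plate-standardised score or position-corrected B-score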
CYP2C19 inhib – blocks human cytochrome P450 2C19; P33261; CYP2C19 Supersomes, luciferin-H EGE luminescence, 30 min; inhibition, % at 5 µM; hit rate 21% among 96,000;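 active = CYP2C19 inhibition above a set limit at 5 µM in the primary screen, cut at about 50% in these data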;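 note: plate controls were negative control wells for no effect and 2.5 mM tranylcypromine positive control for full effect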
* marks the source's active call; other numbers are inactive results; x = not tested or not shown.

SMILES	CYP2C9 inhib	CYP2C9 activ	CYP2C19 activ	Cav32 inh	CYP2C19 inhib
COc1cc2c(cc1OC)C(c1cc3ccccc3oc1=O)=NC(C)(C)C2	x	x	x	0.67	x
CCCNS(=O)(=O)c1ccc(OCC(=O)NCCCOC)cc1	x	x	x	0.77	x
O=C(C1CCCCC1)N1CCC(c2nc3c(nnn3Cc3c(F)cccc3Cl)c(=O)[nH]2)CC1	x	x	x	1.2	x
O=[N+]([O-])c1ccc(N2CCC(=NOCc3ccc(Cl)cc3)CC2)cc1	40	0.6	0.8	-5.7*	19
COC(=O)c1nnn(CC(=O)Nc2cccc(Cl)c2)c1C(=O)OC	70*	0.3	0.2	-0.22	79*
O=C(c1cccs1)N1CCc2ccccc21	-4	1	0.9	0.21	15
CC(C)n1cnc2c(N(C)c3ccccc3)nc(N(CCN(C)C)Cc3ccccc3)nc21	x	x	x	-2.4	x
CC1(C)N=C(SCC(=O)Nc2ccc(Cl)cc2)C(c2ccccc2)=N1	68*	0.3	0.2	-5.2*	77*
COc1ccc(-c2nc(Cn3c(SCc4cccc(F)c4)nc4ccncc43)c(C)o2)cc1OC	89*	0.1	0.3	-1.8	73*
COc1ccc(-c2c[n+]3c4n2CCCCC4=C(c2ccccc2)C3)cc1	-1	1	1.1	-1.3	-11
COc1ccc(OC)c2[nH]c(=O)c(CCNS(=O)(=O)c3ccc(Cl)cc3)cc12	84*	0.2	0.6	x	44
NS(=O)(=O)c1cc2c(cc1Cl)NC=NS2(=O)=O	x	x	x	0.18	x
O=C(CN1CCN(c2ccccc2)CC1)N1CCN(c2ccccc2)CC1	38	0.6	0.7	-0.44	26
CCOC(=O)NC1(C(F)(F)F)NC(=O)N(C2CCCCC2)C1=O (configuration not stated)	16	0.8	0.8	1.8	16
Cc1cc(-c2[nH]nc3c2C(c2cccc(O)c2)C(C#N)=C(N)O3)c(C)s1 (configuration not stated)	51*	0.5	0.1	0.66	88*
COc1ccccc1-c1n[nH]c(=S)n1-c1ccccc1	9	0.9	0.8	0.075	15
Cc1cc(NC(=O)C2(c3ccccc3)CCCC2)no1	29	0.7	0.6	x	42
O=C(NC1CC1)C1=C[C@@H](c2csc3ccccc23)C[C@@H](OCCCCO)O1	x	x	x	0.28	x
COC(=O)C1C(=O)C2=C(CC1C)NC(C)=C(C(=O)OC1CCCC1)C2c1ccc(N(C)C)cc1 (configuration not stated)	82*	0.2	0.5	-1.7	54*
N#CC1=C(N)Oc2n[nH]c(-c3ccc(F)cc3)c2C1c1cccnc1 (configuration not stated)	55*	0.5	0.3	1.3	70*
COc1ccc(-c2cc3ccc(OCc4nn[nH]n4)cc3oc2=O)cc1OC	59*	0.4	0.7	0.77	32
Cc1cc(CNC(=O)[C@H](C)[C@@H]2C[C@@]2(C)[C@@H](NC(=O)OCc2ccccc2)c2ccccc2)nn1C	x	x	x	-0.23	x
C=CCn1c(SCc2ccc3c(c2)OCO3)nc2scc(-c3ccco3)c2c1=O	25	0.8	0.6	-0.41	43
Cc1ccc(S(=O)(=O)N(C)CC(=O)N2CCCc3ccccc32)cc1	-172	2.7*	0.7	0.023	30
Cc1ccc(CSCC(=O)N2CCOCC2)cc1	-15	1.2	0.3	0.003	75*
SMILES	CYP2C9 inhib	CYP2C9 activ	CYP2C19 activ	Cav32 inh	CYP2C19 inhib
Cc1ccc(C(=O)NCCCn2ccnc2)cc1[N+](=O)[O-]	82*	0.2	0.3	0.93	74*
CC(C)(C)n1nnnc1CN1CCSCC1	0	1	0.7	-0.38	31
COc1ccc(OCCCn2c(=O)oc3ccccc32)cc1	x	x	x	-0.43	x
Cc1ccccc1NC(=O)Cn1nc(-c2ccccc2)nc1-c1ccccc1	56*	0.4	0.7	-0.9	31
COc1ccc(CC(=O)N2CCN(c3ccc(C4=NNC(=O)CC4C)cc3)CC2)cc1 (configuration not stated)	6	0.9	0.9	x	6
N#Cc1c(-c2ccccc2)nc(N2CCCCCC2)[nH]c1=O	17	0.8	0.9	-0.64	11
COc1cc(OC)cc(C(=O)NC(C(=O)NCCN(C)C)C23CC4CC(CC(C4)C2)C3)c1 (configuration not stated)	2	1	0.1	1.4	93*
Cc1ccc(N2C(=O)N(CC(=O)NC(c3ccccc3)c3ccccc3)C(=O)C2C)cc1 (configuration not stated)	23	0.8	0.8	-10*	23
COc1ccc(CC(=O)Nc2ccc3c(c2)CCC3)cc1OC	-35	1.3	0.2	-0.78	81*
COc1ccc(-c2nnc(SCc3cc(C)cc(C)c3)o2)cc1	-33	1.3	0.7	x	30
Cc1cc(NC(=O)Cn2nnc3sc4c(c3c2=O)CCC(C(C)(C)C)C4)no1 (configuration not stated)	57*	0.4	0.7	-7.3*	32
